# Most compounds without a hit are left out; they make up all but 4.5% or so of the library.
# Mdm2 MdmX PPI: inhibitors of human Mdm2/MdmX interaction | inhibition, % at 8 µM | O15151+Q00987 | actives 3% (n = 330,000) | SaOS-2 split-luciferase Mdm2/MdmX complementation, luminescence;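 active means inhibition of at least 50% at 8 µM in the primary screen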
# 697 NFkB inh: lowers PMA/ionomycin-induced NF-kB signal in 697 B cells. 697 B-cell NF-kB luciferase reporter, 16 h. inhibition, % at 4 µM. actives 0.33% (n = 330,000); in the data active means inhibition above about 35%
# aSyn 5UTR inh: MLPCN primary screen, SNCA 5' untranslated region; alpha-synuclein 5'UTR reporter, inhibitor activity; inhibition, % (tested at 7.5 µM); actives 0.82% (n = 300,000); in the data active means inhibition above about 60%;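 further: H4 neuroglioblastoma cells stably carrying SNCA 5'UTR luciferase fusion; 0% = DMSO wells and 100% = positive control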
# Gli-Sufu block: Gli-Sufu pathway antagonism; Sufu-KO-LIGHT fibroblasts, Gli luciferase reporter luminescence; inhibition, % at 5 µM; actives 0.74% (n = 340,000); AID 588413;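 active means inhibition above about 55%, limit read from the data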;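 further: 0% = DMSO-treated cells and 100% = wells with medium but no cells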
# Jurkat NFkB inh: inhibitors of the PMA/ionomycin-induced NF-kB reporter in Jurkat cells. PMA/ionomycin-induced NF-kB luciferase reporter, luminescence. inhibition, % at 4 µM. actives 0.53% (n = 330,000). AID 435003; in the data active means inhibition above about 50%
# CSC inhib: blocks cancer stem cells; inhibition, % at 7.5 µM; actives 1.1% (n = 300,000); cancer stem cell-like cells viability, luminescence; in the data active means inhibition above about 75%; tested in HMLE shEcad cells
# * hit, by the source's call; . = no result given.
SMILES,Mdm2 MdmX PPI,697 NFkB inh,aSyn 5UTR inh,Gli-Sufu block,Jurkat NFkB inh,CSC inhib
O=C(OCC(=O)N1CCOCC1)c1ccccc1OCc1ccccc1,1,20,.,1,5,-12
C=CC[n+]1c(-c2ccc(Cl)cc2Cl)csc1Nc1ccc(NC(C)=O)cc1,47,-71,94*,47,3,-6
CN(C)C(=O)/C(C#N)=C\c1cc(Br)c(Sc2ccc(Cl)cc2)o1,.,.,.,3,.,103*
CC(=O)Nc1ccc(/C(C)=N\NC(=O)c2ccc(-c3ccccc3)cc2)cc1,10,0,96*,.,-25,29
COc1ccc(S(=O)(=O)Nc2ccc3c(c2)C(=O)N([C@H](C)CO)C[C@H](C)[C@H](CN(C)Cc2ccc(C(=O)O)cc2)O3)cc1,-9,0,.,19,-1,-5
COc1cc(C(=O)OC2CC3CCC2(C)C3(C)C)ccc1OC(C)=O (stereo not drawn),-5,-9,-34,-18,-13,81*
O=C1c2[nH]nc(-c3ccccc3O)c2C(c2cccc(Cl)c2)N1Cc1ccco1 (stereo not drawn),17,-23,9,2,-6,92*
CCN(CC)CCCNc1nc2ccccc2c2[nH]c3ccc(OC)cc3c12,.,.,.,3,.,.
CC1COc2ccccc2N1S(=O)(=O)c1ccc(Cl)cc1 (stereo not drawn),6,14,-23,7,14,-12
O=C(O)CC12CC3CC(C1)CC(n1ncc(NCc4ccccc4)c(Cl)c1=O)(C3)C2,-20,14,17,4,16,-12
CCOc1ccc(-c2nnn(CC(=O)NCc3ccc(C)cc3)n2)cc1,29,21,11,-10,13,-4
COc1ccccc1NS(=O)(=O)c1cc(NC(=O)Cc2n[nH]c(=O)c3ccccc23)ccc1Cl,29,7,.,-4,-9,10
O=C(O)c1cc(/C=N\O)ccc1OCc1ccccc1,-28,32,15,2,-3,7
CC(=O)Nc1ccc(Nc2nc(C)c([N+](=O)[O-])c(N(C)c3ccccc3)n2)cc1,24,-22,86*,9,4,-8
Cc1ccc(Oc2nc(CN3CCOCC3)nc3sc4c(c23)CCC(C)C4)cc1C (stereo not drawn),14,-27,29,7,-35,120*
NC(=O)c1ccc(N2CCN(S(=O)(=O)c3ccccc3)CC2)c([N+](=O)[O-])c1,-2,7,0,56*,49,.
CCn1cc(C(=O)N[C@H](C(=O)NCCCN2CCOCC2)C(C)C)c(=O)c2cc3c(cc21)OCO3,14,-8,5,30,-4,-17
CCNC(=S)N/N=C/c1cn(Cc2ccc(F)cc2)c2ccccc12,29,30,48,9,-1,90*
COc1ccc([C@H]2Oc3cc(O)cc(O)c3C(=O)C2[C@@H]2C(=O)c3c(O)cc(O)cc3O[C@@H]2c2ccc(OC)cc2)cc1 (stereo partly drawn),40,29,16,-10,-7,142*
COc1ccc2[nH]c3c(=O)n(/N=C/[C@H]4C(C)C=C(C)CC4C)c(=O)[nH]c3c2c1 (stereo partly drawn),16,2,-14,28,2,88*
CCC(C)n1c(-c2cccs2)nc2nc3ccccc3nc21 (stereo not drawn),20,6,17,23,6,64*
COc1ccc(CC(=O)NNC(=O)COc2ccc(Cl)cc2C)cc1S(=O)(=O)N1CCOCC1,26,18,.,0,0,.
COc1ccc(Cl)cc1C(=O)NNC(=O)c1cc2ccccc2o1,14,2,.,7,-6,-8
Cc1cccc(-n2ncc3c2CCCC3NC(=O)CN2CCCC2=O)c1C (stereo not drawn),20,-19,1,4,-8,5
CCOc1ccc(C(=O)/C=C/c2cn(CN3CCN(C)CC3)c3ccccc23)cc1,-60,-45,.,-4,9,100*
SMILES,Mdm2 MdmX PPI,697 NFkB inh,aSyn 5UTR inh,Gli-Sufu block,Jurkat NFkB inh,CSC inhib
Cc1ccn2c(NC3CCCCC3)c(-c3cccc(-c4cccc(Cl)c4)c3)nc2c1,44,-7,-16,-9,-16,102*
O=C(COC(=O)CSc1ccc2ccccc2c1Br)NC1CC1,-1,12,4,1,-3,-2
COc1ccc2c(c1)CCc1c(C(=O)N3CC4(C)CC3CC(C)(C)C4)noc1-2 (stereo not drawn),21,-40,-21,0,-17,95*
Cc1cc(C)c(NC(=O)CCN2CCN(Cc3ccccc3)CC2)c(C)c1,-5,-8,98*,7,4,4
O=C(CN(c1ccc(Cl)cc1)S(=O)(=O)c1ccc(Cl)c([N+](=O)[O-])c1)NCCc1ccc(F)cc1,9,21,15,19,7,82*
Cc1ccc(-c2nc(-c3ccccn3)no2)cc1Cl,44,-116,104*,4,13,63

# Bioassay records deposited in PubChem BioAssay by several laboratories.
